This note sets out measurements from PubChem BioAssay (NCATS).

Inconclusive results are not listed. Where a call stands in place of a potency, no number is given. Values without a mark were called inactive. The source made the active and inactive calls. Calls follow the shape of the dose curve; as a rule, active = well fitted cell-killing curve with a large enough effect; inconclusive = small, poorly fitted or top-dose-only effect, or effect the other way; inactive = flat fitted curve, though single readings scatter. Where a SMILES comes first, the peptide text is derived from it. [ ]: non-standard residue; d: D form. ξ: configuration not given here. ξPhe(βξ-Me) = CC(c1ccccc1)C(N)C(=O)O; GABA = NCCCC(=O)O
Potency is read from the fitted curve at half-maximal effect.

This assay concerns CAOV3. The experiment in a line: Primary qHTS to identify gynecologic anti-cancer compounds using libraries of approved drugs and bioactive compounds (AID 1345084). Also: nearly all actives have a fitted effect of over 55% in size. The settings on record: Gynecologic cancer cell panel viability, ATPlite luminescence, 48 h; series mostly up to 57.5 µM. In outline:
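In this quantitative HTS, cell killing is estimated from loss of ATP-dependent luciferase light. Cells see five compound concentrations over a 48 h exposure.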
On the technique in general: Quantitative high-throughput screening tests each substance at several concentrations.
For the compound `COC(=O)C1C(CC(C)=O)C=CC(O)C12Oc1cc(C)cc(O)c1C2=O` (stereo not drawn), the Potency entry was “inactive”.
As for `CC1(C)CCC[C@@]2(C)[C@H]1[C@H](O)C=C1COC(=O)[C@@]12O`, the Potency result is “inactive”.
With `O=C(O)Cc1nn(Cc2nc3cc(C(F)(F)F)ccc3s2)c(=O)c2nccnc12`, the Potency entry was “inactive”.
On the same count and under the same terms, for `CC1CCC2(C(=O)OC3OC(CO)C(O)C(O)C3O)CCC3(C(=O)O)C(=CCC4C5(C)CCC(OC6OC(C)C(O)C(O)C6O)C(C)(C)C5CCC43C)C2C1C` (stereo not drawn) the value was “inactive”.
In the case of `CC(CO[C@@H]1O[C@H](COC(=O)/C=C/c2ccc(O)c(O)c2)[C@@H](O)[C@H](O)[C@H]1O)C1(O)COC(=O)C1` (stereo partly drawn), the Potency entry was “inactive”.
For the compound `CCCCN(CCCC)C(=O)CN1C[C@H](c2ccc3c(c2)OCO3)[C@@H](C(=O)O)[C@@H]1c1ccc(OC)cc1`, the Potency entry is “inactive”.
Still for that read-out and setting: the result for `CC(C)C(=O)O[C@@H]1[C@@H](O)[C@@H](O[C@H]2O[C@H](CO)[C@@H](O)[C@H](O)[C@H]2O)O[C@H](CO)[C@H]1O` reads “inactive”.
Regarding `CC1(C)CC[C@]2(C(=O)O)CC[C@]3(C)C(=CCC4[C@@]5(C)CCC(O[C@@H]6OC[C@H](O)[C@H](O)[C@H]6O[C@@H]6O[C@H](CO)[C@@H](O)[C@H](O)[C@H]6O)[C@@](C)(CO)C5CC[C@]43C)[C@@H]2C1` (stereo partly drawn), the Potency entry is “inactive”.
Regarding `CCc1c(CC(N)=O)c2cc(OCCCP(=O)(O)O)ccc2n1Cc1ccccc1`, the Potency result was “inactive”.
On the same count and under the same terms, the result for `COc1ccc(C[C@H](N)C(=O)N[C@H]2[C@@H](O)[C@H](n3cnc4c(N(C)C)ncnc43)O[C@@H]2CO)cc1` reads 1120 nM (active); that for `COC(=O)C1=CO[C@@H](O[C@@H]2O[C@H](CO)[C@@H](O)[C@H](O)[C@H]2O)[C@@H]2[C@@H](C(=O)OC)[C@@H](O)C(O)[C@H]12` (stereo partly drawn), “inactive”.
Take `CC(C)CC1NC(=O)C(C(C)c2ccccc2)NC(=O)C(C(C)C)NC(=O)C(C)NC(=O)CCCNC(=O)C(Cc2c[nH]c3ccccc23)NC(=O)C(C)NC1=O` (stereo not drawn) (cyclo([GABA]AV[ξPhe(βξ-Me)]LAW); configuration not given here): the Potency entry was “inactive”.
Regarding `C=C1CCC2C(C)(C)C(O)CCC2(C)C1CCC(C)CCOC(=O)CCC(=O)O` (stereo not drawn), the Potency entry is “inactive”.
On to `COc1cc(C)c(C(=O)O[C@H]2[C@@H](O)[C@H](n3ccc(=O)[nH]c3=O)O[C@@H]2CO)c(OC)c1`, for which the Potency result is “inactive”.
Regarding `COC(=O)C1=COC(O[C@@H]2O[C@H](CO)[C@@H](O)[C@H](O)[C@H]2O)/C(=C\COC(=O)c2ccc(OC3OC(CO)C(O)C(O)C3O)c(OC)c2)C1CC(=O)OCCc1ccc(O)cc1` (stereo partly drawn), the activity change, negative = cytotoxicity was -8.27% [at 11.6 µM].
As for `COc1cc(CC(COC2OC(CO)C(O)C(O)C2O)c2cc(/C=C/CO)cc(OC)c2O)ccc1O` (stereo not drawn), the Potency entry is “inactive”.
On to `CC1(C)C[C@H]2C3=CCC4[C@@]5(C)CC[C@H](O[C@H]6O[C@H](C(=O)O)[C@@H](O)[C@H](O)[C@H]6O[C@H]6O[C@H](CO)[C@@H](O)[C@H](O)[C@H]6O[C@@H]6O[C@H](CO)[C@@H](O)[C@H](O)[C@H]6O)[C@](C)(CO)C5CC[C@@]4(C)[C@]3(C)CC[C@@]2(C)[C@H](O[C@@H]2OC[C@H](O)[C@H](OC3O[C@H](CO)[C@@H](O)[C@H](O)[C@H]3O)[C@H]2O)[C@@H]1O` (stereo partly drawn), for which the activity change, negative = cytotoxicity was 18.6% [at 6.55 µM].
`O=C1N(CC2CCCCN2)CCN1c1ccccc1` (stereo not drawn): the Potency result is “inactive”.
Still for that read-out and setting: the result for `CCCOc1ccn2c(C(C)=O)cc(-c3ccccc3S(C)(=O)=O)c2c1` reads “inactive”; that for `COc1cc(/C=C/C(=O)O[C@H]2[C@H](O)[C@@H](CO)O[C@@]2(CO)O[C@H]2O[C@H](COC(=O)c3ccc(O)cc3)[C@@H](O)[C@H](O)[C@H]2O)cc(OC)c1OC`, “inactive”.
Consider `OC[C@H]1O[C@@H](n2cnc3c2NC=NC[C@H]3O)C[C@@H]1O`, for which the Potency entry is “inactive”.
With `CNc1nc(Nc2cnn([C@H]3CCN(C4COC4)C[C@@H]3F)c2Cl)ncc1C(F)(F)F`, the Potency entry was “inactive”.
On the same count and under the same terms, for `CCCCS(=O)(=O)Nc1ncnc(OCCOc2ncc(Br)cn2)c1-c1ccc(Br)cc1` the value was “inactive”.
For `CC/C=C/CC1=C(CCCCCCCC(=O)O)CCC1=O`, the Potency entry is “inactive”.
On the same count and under the same terms, for `C[C@@H]1O[C@@H](OC[C@H]2O[C@@H](OCCc3ccccc3)[C@H](O)[C@@H](O)[C@@H]2O)[C@H](O)[C@H](O)[C@H]1O` the value was “inactive”.
Still for that read-out and setting: for `C=C[C@](C)(CC/C=C(\C)C(=O)O)O[C@@H]1OC[C@H](O)[C@H](O)[C@H]1O` the value was “inactive”; for `FC(F)(F)c1cc(C(F)(F)F)c2ccc3nc(-c4nnco4)cn3c2n1`, “inactive”; for `C[C@@H]1O[C@@H](OC[C@H]2O[C@@H](OCC3CCC4CC3C4(C)C)[C@H](O)[C@@H](O)[C@@H]2O)[C@H](O)[C@H](O)[C@H]1O` (stereo partly drawn), “inactive”.
The same measure, in the same setting: for `O=C1[C@H](O[C@@H]2O[C@H](CO)[C@@H](O)[C@H](O)[C@H]2O)Oc2ccccc2N1O` the value was “inactive”.
Regarding `C[C@@H]1O[C@@H](O[C@H]2[C@H](OC(=O)[C@]34CCC(C)(C)C[C@H]3C3=CCC5[C@@]6(C)C[C@H](O)[C@H](O[C@@H]7O[C@H](CO[C@@H]8OC[C@H](O)[C@H](O)[C@H]8O)[C@@H](O)[C@H](O)[C@H]7O)C(C)(C)C6CC[C@@]5(C)[C@]3(C)C[C@H]4O)OC[C@@H](O)[C@@H]2O)[C@H](O)[C@H](O[C@@H]2OC[C@](O)(CO)[C@H]2O)[C@H]1O[C@@H]1OC[C@H](O)[C@H](O[C@@H]2OC[C@@H](O)[C@H](O)[C@H]2O)[C@H]1O` (stereo partly drawn), the activity change, negative = cytotoxicity was 12.2% [at 6.55 µM].
Turning to `COC(=O)C1C(c2ccc(O)cc2)C(C(=O)OC)C1c1ccc(O)cc1` (stereo not drawn), the Potency entry was “inactive”.
Still for that read-out and setting: for `CCN[C@@H]1C[C@H](N)[C@@H](O[C@H]2OC(CN)=CC[C@H]2N)[C@H](O)[C@H]1O[C@H]1OC[C@](C)(O)[C@H](NC)[C@H]1O` the value was “inactive”; for `CCOC(=O)[C@H]1O[C@@H]1C(=O)N[C@@H](CC(C)C)C(=O)NCCC(C)C`, “inactive”.
As to `CC(=O)N1c2ccccc2C2(O)CC3C(=O)NC(CC(C)C)C(=O)N3C12` (stereo not drawn), the Potency result was “inactive”.
`CC(C)=CCC/C(C)=C/CC/C(C)=C/CC[C@]1(C)CCc2cc(O)cc(C)c2O1`: the Potency result was “inactive”.
The same measure, in the same setting: the result for `O=C(c1ccc(NS(=O)(=O)c2cccc3cccnc23)cc1)N1CCN(CC2CC2)CC1` reads “inactive”; that for `COc1cc(N2CCC(O)CC2)ccc1Nc1cc(Nc2ccccc2S(=O)(=O)C(C)C)c2cc[nH]c2n1`, “inactive”.
On to `C[C@@H]1O[C@@H](O[C@H]2[C@H](OC(=O)[C@]34CCC(C)(C)C[C@H]3C3=CCC5[C@@]6(C)C[C@H](O)[C@H](O[C@@H]7O[C@H](CO)[C@@H](O[C@@H]8O[C@H](CO)[C@@H](O)[C@H](O)[C@H]8O)[C@H](O)[C@H]7O)[C@@](C)(CO)C6[C@H](O)C[C@@]5(C)[C@]3(C)C[C@H]4O)OC[C@H](O)[C@@H]2O)[C@H](O)[C@H](O)[C@H]1O[C@@H]1OC[C@@H](O)[C@H](O[C@@H]2OC[C@](O)(CO)[C@H]2O)[C@H]1O` (stereo partly drawn), for which the activity change, negative = cytotoxicity is 18.5% [at 6.55 µM].
